BL2 CD40 inh: CD40 pathway inhibition in BL2 cells; BL2 NF-kB luciferase reporter, CD40L-induced, 4 h; inhibition, % at 10 µM; 0.94% of 83,000 active;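 active = mean inhibition of at least 50% with a set share of replicates also reaching that level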;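 note: 0% = neutral control wells and 100% = IKK inhibitor VII at 50 µM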
Active calls of the source: *; ! = not confirmed by another sample; [ ] = another dose, or the depositor's remark. This excerpt belongs to a sample that is enriched for hits.

SMILES | BL2 CD40 inh
Cc1noc(C)c1S(=O)(=O)Nc1ccc2c(c1)C(=O)N([C@@H](C)CO)C[C@H](C)[C@@H](CN(C)S(=O)(=O)c1ccccc1)O2 | -12.2
Cc1cc(C)cc(N2C(=O)CC(Sc3nnnn3-c3ccccc3)C2=O)c1 (stereo not given) | 98.7*
COC(=O)c1ccc(OC(=O)CCS(=O)(=O)c2ccc(C)cc2)cc1 | -2.8
COc1cccc(C#Cc2ccc([C@@H]3[C@H](C#N)N(C(=O)C4CC4)[C@H]3CO)cc2)c1 | -18.1
CSc1nsc(SC)c1C(=O)O | 3.9
CCCNC(=O)c1cc2c(c(-c3cccc(-c4cc5ccccc5o4)c3)n1)[C@H](CCO)N(C(=O)NC(C)C)C2 | 55.8*[25 µM]
Cc1ccccc1NC(=O)c1ccc(Cl)c(NC(=O)C2CCCC2)c1 | 2.1
CCOC(=O)c1c(NC(=O)CN2CCCCC2)sc(CN(C)C)c1-c1ccccc1 | 23.1
Cc1noc(C)c1S(=O)(=O)Nc1ccc2c(c1)C(=O)N([C@H](C)CO)C[C@H](C)[C@H](CN(C)C(=O)Nc1cccc3ccccc13)OCCCC[C@@H](C)O2 | -10.3[25 µM]
CC(=O)Nc1cccc2c1O[C@H](CN(C)C(C)=O)[C@@H](C)CN(C)C2=O | 5.7
Cc1cc(C)nc(NC(=O)CN2C(=O)c3ccccc3S2(=O)=O)n1 | 4.2
CN(C)CC(=O)N[C@@H]1CC[C@@H](CCNC(=O)C2CCC2)O[C@H]1CO | -2.3[25 µM]
CCOC(=O)c1[nH]c(=S)n(-c2ccccc2)c1C(=O)OCC | 21.8
N#Cc1cccc(-c2ccc([C@@H]3[C@@H]4CN(S(=O)(=O)c5ccc(-c6ccccc6)cc5)C[C@H]3N4)cc2)c1 | 60.8*
O=C(Nc1ccccc1)c1cccc(N2CCCC2=O)c1 | -42.9
CCC(=O)N1CC2(CCN(Cc3ccccc3Cl)CC2)c2c([nH]c3cc(OC)ccc23)[C@@H]1CO | -0.9[25 µM]
C/C=C/c1ccc([C@H]2[C@@H](CO)N(Cc3ccccc3)[C@H]2CNC(=O)C2CC2)cc1 | -5.0[25 µM]
O=C1C(=Cc2ccccc2[N+](=O)[O-])Cc2ccccc21 | 49.5*
CN1C(=O)c2cc(NC(=O)c3cscn3)ccc2OC[C@H]2O[C@@H](CC(=O)N3CCOCC3)CC[C@H]21 | -9.7[25 µM]
COc1ccc(NC(=O)O/N=C/c2c(C)nn(C(C)(C)C)c2C)cc1 | 64.0*
CNC[C@H]1Oc2ccc(N(C)C)cc2C(=O)N(C)C[C@H]1C | 1.9
CC=Cc1ccc2n(c1=O)C[C@@H]1[C@@H](CO)[C@H](C(=O)NCC(F)(F)F)[C@H]2N1C(=O)C1CCCCC1 (mixture of isomers) | -2.0
N#Cc1cccc(-c2ccc(C3[C@H]4CNC[C@@H]3N4Cc3ccc4c(c3)OCO4)cc2)c1 (stereo not given in full) | 74.5*!
C[C@@H]1CN([C@@H](C)CO)C(=O)c2cc(NS(=O)(=O)c3cccs3)ccc2O[C@@H]1CN(C)Cc1ccc(C(=O)O)cc1 | 1.8[25 µM]
N#CCC(=O)Nc1ccc(C(=O)OCC(=O)c2ccc3c(c2)OCO3)cc1 | -63.4
SMILES | BL2 CD40 inh
C[C@@H]1CCCCO[C@@H](CN(C)CC2CCCCC2)[C@H](C)CN([C@H](C)CO)C(=O)c2cc(NC(=O)Nc3ccc(C(F)(F)F)cc3)ccc2O1 | -8.4
O=C(NCC[C@H]1CC[C@H](NC(=O)C2CCCC2)[C@@H](CO)O1)c1cnccn1 | -15.2
Cc1ccc2nc(-c3cc(-c4ccccc4)no3)cn2c1 | 63.3*
C[C@H]1CN([C@@H](C)CO)C(=O)c2ccccc2-c2ccccc2CO[C@@H]1CN(C)S(=O)(=O)c1ccsc1 | 0.5
COC(=O)c1ccc(N)cc1O | 25.5
C[C@@H]1CN([C@@H](C)CO)C(=O)c2cc(NC(=O)Nc3ccc(C(F)(F)F)cc3)ccc2O[C@@H](C)CCCCO[C@@H]1CN(C)CC1CCCCC1 | 12.4[25 µM]
Cn1cccc1C(=O)OCC(=O)NCc1ccc2c(c1)OCO2 | -16.8
CCC(=O)N1C[C@@H](O)COC[C@@H]2O[C@H](CC(=O)NCc3ccc(Oc4ccccc4)cc3)CC[C@H]21 | 3.2[25 µM]
Cc1ccc(-c2ccc3c(c2)O[C@H](CN(C)Cc2cncnc2)[C@H](C)CN([C@@H](C)CO)S3(=O)=O)cc1 | -19.7[25 µM]
CCN(CC)CC(=O)Nc1c(C)cc(C(C)(C)C)cc1C | -37.7
CC(C)NC(=O)N(C)C[C@H]1Oc2c(N)cccc2C(=O)N(C)C[C@H]1C | -3.8
C[C@@H]1CN([C@H](C)CO)C(=O)c2c(c3ccccc3n2C)-c2ccccc2CO[C@H]1CN(C)C(=O)Nc1cccc(F)c1 | 5.2
CCCC(=O)O[C@]1(C(=O)CCl)[C@@H](C)C[C@H]2[C@@H]3CCC4=CC(=O)C=C[C@]4(C)[C@@]3(F)C(=O)C[C@@]21C | 41.9
CS(=O)(=O)N1[C@@H](C#N)[C@@H](c2ccc(C#CC3CCCC3)cc2)[C@@H]1CO | -9.9[25 µM]
CO[C@@H]1CN(C)C(=O)c2cc(NS(=O)(=O)c3ccccc3C)ccc2OC[C@@H](C)N(S(=O)(=O)c2ccccc2)C[C@H]1C | 9.0[25 µM]
Cc1occc1-c1nc(-c2ccccn2)no1 | -47.7
CCCC#Cc1ccc([C@H]2[C@@H](CO)N3C(=O)CN(C(=O)Nc4cccc(F)c4)C[C@H]23)cc1 | 5.3[25 µM]
COc1ccccc1NC(=O)N1CCCCN2[C@H](CO)[C@H](c3ccc(-c4cccc(C#N)c4)cc3)[C@@H]2C1 | 33.3[25 µM]
Cc1cc(NCCCn2ccnc2)n2ncc(-c3ccccc3)c2n1 | 88.4*
C[C@@H]1CCCCO[C@@H](CN(C)S(=O)(=O)c2cn(C)cn2)[C@@H](C)CN([C@H](C)CO)C(=O)c2cc(NS(=O)(=O)c3ccc(Cl)cc3)ccc2O1 | -4.0
O=C(Cc1ccccn1)N1CC(=O)N2[C@H](C1)[C@@H](c1ccc(C#CC3CCCC3)cc1)[C@@H]2CO | -10.7
CO[C@@H]1CN(C)C(=O)c2cc(NC(=O)Nc3ccccc3Cl)ccc2OC[C@@H](C)N(S(=O)(=O)CC(F)(F)F)C[C@H]1C | 6.3[25 µM]
CC(=O)Nc1ccc(Br)c(Cl)c1 | 3.0
CO[C@@H](CN(C)Cc1cc(F)ccc1F)[C@H](C)CN(C(=O)Nc1ccc(C(F)(F)F)cc1)[C@H](C)CO | -8.8[25 µM]
CO[C@@H]1CN(C)C(=O)c2cc(NC(=O)C3CC3)ccc2OC[C@@H](C)N(CC2CCCC2)C[C@@H]1C | 0.7
SMILES | BL2 CD40 inh
COC(=O)c1ccc(CSc2nnnn2-c2ccccc2)o1 | -9.3
CC(=NNc1nc2ccccc2s1)c1ncccn1 | -13.0
CCOC(=O)c1cc2c(ccn2C)n1Cc1ccc(Cl)cc1 | 9.6
O=C(CC(=O)Nc1ccccn1)Nc1ccccn1 | 7.8
CN1C[C@H]2[C@@H](c3ccccc31)[C@@H](CO)N2C(=O)C1CCCC1 | 7.2
Cc1cccc(S(=O)(=O)N(C)C[C@H]2OCc3ccccc3-c3c(n(C)c4ccccc34)C(=O)N([C@H](C)CO)C[C@@H]2C)c1 | 9.0
C/C=C/c1ccc([C@@H]2[C@H]3CN(C(=O)c4ccncc4)CC(=O)N3[C@H]2CO)cc1 | -6.2[25 µM]
O=C(C[C@@H]1CC[C@H]2[C@@H](COC[C@H](O)CN2CC2CCCC2)O1)NCc1ccc(Cl)cc1 | 5.7
O=C1C(=C(c2ccccc2)N2CCOCC2)Cc2ccccc21 | 89.2*
COc1ccc(-c2ccc([C@H]3[C@@H](C#N)N(C(=O)c4cccc(F)c4)[C@H]3CO)cc2)cc1 | 57.4*[25 µM]
O=C(C[C@@H]1CC[C@@H]2[C@H](COC[C@@H](O)CN2CCC(F)(F)F)O1)NCc1ccc(Oc2ccccc2)cc1 | 19.5
